TGFb inhibitor – blocks TGF-b signaling; HepG2 CAGA-GFP TGF-b/SMAD3 reporter, GFP fluorescence, 18 h; TGF-beta stimulated, 500 pg/mL final; Potency, µM (series often up to 46.1 µM), inactives show at the top dose activity, negative = inhibition, usual class: inhibitors; 410,000 tested, 1.2% active; AID 588855; also: potency is read from the fitted curve at half-maximal effect; % is scaled to controls: 0 for no effect and ±100 for the full control effect; nearly all actives have a fitted effect of over 65% in size
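Inhibition of TGF-beta-driven CAGA-GFP reporter expression in HEPG2 cells is measured by cellular GFP fluorescence after 18 h stimulation with 500 pg/mL recombinant TGF-beta in 1% FBS medium at 37 degrees C.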
HepG2 viability – counter-screen for TGF-b inhibitors: cytotoxicity in HepG2 cells; HepG2 CAGA-GFP viability, ATP luminescence, 18 h; Potency, µM (titrated, usually from 46.1 µM), without a hit: at the top dose activity change, negative = cytotoxicity, most hits filed as cytotoxic; 410,000 tested, 0.76% active; AID 588856; also: potency is read from the fitted curve at half-maximal effect
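CellTiter-Glo luminescence gave cytotoxicity after 18 hours at 37 degrees C. The cells were HepG2 CAGA-GFP in 1% FBS DMEM, stimulated with 500 pg/mL TGF-beta after compound addition. %Activity was normalised to no-cell wells (complete cell-killing) and DMSO (no toxicity), and curves were fitted and classified.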
TDP1 cell noCPT – qHTS for Inhibitors of human tyrosyl-DNA phosphodiesterase 1 (TDP1): qHTS in cells in absence of CPT. DT40 Tdp1-/- hTDP1 cells, no CPT, ATP luminescence, 48 h. Potency, µM (doses to about 46.2 µM), without a hit: at the top dose activity change, negative = growth inhibition, usual class: inhibitors. 420,000 tested, 15% active. AID 686978, 2013; also: potency is read from the fitted curve at half-maximal effect; % is scaled to controls: 0 for no effect and ±100 for the full control effect; nearly all actives have a fitted effect of over 55% in size
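Chicken DT40 Tdp1-/- cells stably complemented with human TDP1 were seeded at 400 cells/well with DMSO in place of 20 nM camptothecin. After compound pinning, cells grew at least 48 hr at 37 °C; viability read by CellTiter-Glo luminescence.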
TDP1 cell CPT – DT40-hTDP1 cell growth loss with CPT | chicken DT40 Tdp1-/-;hTDP1 cells + 20 nM CPT, ATP luminescence, 48 h | Potency, µM (titrated, usually from 46.2 µM), for the others: at the top dose activity change, negative = growth inhibition, actives largely listed as inhibitors | 420,000 tested, 12% active | AID 686979; also: potency is read from the fitted curve at half-maximal effect; % is scaled to controls: 0 for no effect and ±100 for the full control effect; nearly all actives have a fitted effect of over 55% in size
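Chicken DT40 Tdp1-/- cells complemented with human TDP1, 400 cells/well, exposed to compounds plus 20 nM camptothecin for at least 48 h at 37 C; viability read as ATP content by CellTiter-Glo luminescence.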
TDP1 inh – inhibitors of human tyrosyl-DNA phosphodiesterase TDP1. 350,000 tested, 0.28% active. AID 485290. Potency, µM (highest dose often 130 µM), for inactives: top-dose activity change, negative = inhibition, actives largely listed as inhibitors. Q9NUW8. recombinant TDP1, AlphaScreen DNA substrate cleavage; also: potency is read from the fitted curve at half-maximal effect; % is scaled to controls: 0 for no effect and ±100 for the full control effect; nearly all actives have a fitted effect of over 40% in size
Target sequence (Q9NUW8 whole entry, looked up): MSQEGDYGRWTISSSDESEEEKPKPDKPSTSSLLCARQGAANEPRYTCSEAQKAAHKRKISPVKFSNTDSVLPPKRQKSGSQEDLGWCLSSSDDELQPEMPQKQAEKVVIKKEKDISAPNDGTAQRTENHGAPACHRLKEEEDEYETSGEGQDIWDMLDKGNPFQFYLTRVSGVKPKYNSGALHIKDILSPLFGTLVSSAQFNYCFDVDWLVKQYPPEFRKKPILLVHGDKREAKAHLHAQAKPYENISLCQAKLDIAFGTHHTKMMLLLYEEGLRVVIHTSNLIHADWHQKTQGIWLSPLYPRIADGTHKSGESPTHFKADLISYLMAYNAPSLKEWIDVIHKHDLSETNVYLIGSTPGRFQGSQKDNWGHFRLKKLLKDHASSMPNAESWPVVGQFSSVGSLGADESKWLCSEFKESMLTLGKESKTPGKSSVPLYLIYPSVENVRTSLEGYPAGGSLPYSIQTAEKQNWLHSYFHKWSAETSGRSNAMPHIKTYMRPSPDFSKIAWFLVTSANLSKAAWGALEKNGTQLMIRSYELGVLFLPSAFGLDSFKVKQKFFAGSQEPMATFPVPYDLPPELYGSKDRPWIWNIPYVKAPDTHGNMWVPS
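Signal: AlphaScreen proximity between streptavidin donor and anti-FITC acceptor beads on intact substrate. Reaction: Tdp1 1 nM, substrate 15 nM final, 5 min RT after 15 min compound preincubation.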
IL-1B inflam inh – inflammasome signaling inhibition, IL-1 beta readout; THP-1 LPS/ATP IL-1B secretion, AlphaLISA, 16 h; stronger effect = lower value; activity change, % at 57.5 µM; 360,000 tested, 4.7% active; AID 743279; in the data active = activity change below about -50%; inconclusive = mostly about -30% to -49%; also: % is scaled to controls: 0 for no effect and ±100 for the full control effect
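THP-1 cells pretreated 1 hr with compounds (up to 57.5 uM final), then stimulated with LPS (250 ng/mL final) plus ATP (1.25 mM final); secreted IL-1B measured by AlphaLISA after 16 hr, decreased signal indicating inhibition.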
An asterisk follows results filed as active; u = inconclusive; x = no result shown; [ ] = dose if it differs, or a comment. Rows were chosen to be rich in hits. Some 19% of all compounds tested hit in one or more screens of this group. Unless noted, calls follow the shape of the dose curve; as a rule, active = well fitted curve in the direction sought with a large enough effect; inconclusive = small, poorly fitted or top-dose-only effect, or another doubt; inactive = no such curve, though single readings can be large; an effect the other way counts as inactive or inconclusive.

SMILES	TGFb inhibitor	HepG2 viability	TDP1 cell noCPT	TDP1 cell CPT	TDP1 inh	IL-1B inflam inh
CCOc1cc(/C=C/c2nc3cc(C)c(C)cc3s2)ccc1OCC(=O)N1CCOCC1	-4%	-8%	u	u	-3%	10
Cc1ccc(Cn2c(S(=O)(=O)O)nc3ccccc32)cc1	-10%	7%	-4%	-2%	3%	30
COc1ccc(-c2noc(-c3ccc(NCCc4ccccc4)c([N+](=O)[O-])c3)n2)cc1	-4%	2%	-7%	-3%	14%	x
CCOC(=O)c1c(C)[nH]c(CCC(=O)NCCCN2CCN(c3ccccc3F)CC2)c1C	u	-34%	u	u	3%	x
Cc1ccc(-c2cnc(C(O)c3ccc(Cl)c(F)c3)[nH]2)cc1 (centres undefined)	-2%	-2%	u	u	x	2
CCNC(=O)c1c(C)oc2ncn(C)c(=O)c12	-3%	-9%	-19%	-9%	-1%	x
COc1cc(C(=O)N2CCN(C(=O)c3cc(-c4ccc(Br)cc4)n[nH]3)CC2)cc(OC)c1OC	-4%	-9%	26µM*	21µM*	1%	-10
O=c1[nH]c2ccccc2nc1/C=C/c1ccc(O)cc1	u	-30%	15µM*	u	u	-76*
CCCCCCC[n+]1ccc(/C=C/c2c(C)[nH]c3ccccc23)c2ccccc21	13µM*	-114%	1.3µM*	1.3µM*	x	x
Cc1cccc(N(C(=O)c2snc(C(N)=O)c2N)C(C(=O)NCC2CCCO2)c2ccc(N(C)C)cc2)c1C (centres undefined)	12%	3%	u	u	14%	7
CN(C)C=Nc1c(C(=O)c2ccccc2)sc2nccc(N(C)C)c12	16%	4%	u	-23%	1%	-54*
Cc1cc(NC(=O)c2ccc3[nH]c(C)c(C)c3c2)ccn1	0%	-13%	26µM*	21µM*	x	-58*
O=C(NCc1ccccc1)C(=O)Nc1ccc2nc3n(c(=O)c2c1)CCCCC3	-1%	-6%	-18%	1%	0%	x
CCOC(=O)CSc1nc2sc(C)c(C)c2c(=O)n1C	4%	2%	-24%	u	0%	13
CCOc1cc2c(cc1OCC)C(c1ccccc1)N(c1ccccc1)C(=O)C2 (centres undefined)	13%	1%	16µM*	16µM*	8%	-18
Cc1ccc(-c2cc3nc(C)cc(N4CCN(C(=O)c5ccoc5)CC4)n3n2)cc1	10%	1%	18µM*	u	x	-20
CCCc1cc(=O)oc2c3c(ccc12)OCN(Cc1ccc(OC)cc1)C3	-2%	-11%	u	u	2%	x
O=C(NC12CC3CC(CC(C3)C1)C2)c1ccc(-c2cccc(Cl)c2)o1	-34%	1%	u	u	3%	5
CCOC(=O)c1c(NC(=O)CSc2nnnn2-c2ccccc2OCC)sc2c1CC(C)(C)NC2(C)C	u	-48%	15µM*	u	x	-78*
C[n+]1nc(Nc2cccc(F)c2)sc1-c1ccc(C(=O)O)cc1	x	x	x	x	1%	x
CCN1CCN(Cc2nc3cc(NC(=O)c4ccccc4[N+](=O)[O-])ccc3n2CC)CC1	-22%	-3%	-8%	-13%	-7%	x
Cc1ccc(NC(=O)CSc2nc3ccccc3c(=O)n2CCCN2CCCCC2)cc1Cl	u	14µM*	21µM*	21µM*	1%	-87*
COc1cc(/C=C2\SC(=O)N(CCNC(=O)c3c(C)noc3C)C2=O)cc(OC)c1OC	0%	-16%	16µM*	u	0%	u
O=C(/C=C/c1ccccc1)N1c2ccccc2Sc2ccc(C(F)(F)F)cc21	0%	-13%	-8%	-9%	0%	-1
CCOc1ccc(S(=O)(=O)Nc2cccc(-c3ccc(N4CCCCCC4)nn3)c2)cc1	0%	0%	u	u	2%	-22
SMILES	TGFb inhibitor	HepG2 viability	TDP1 cell noCPT	TDP1 cell CPT	TDP1 inh	IL-1B inflam inh
CCN1CCN(Cc2c(O)ccc3c(=O)c(Oc4ccccc4Cl)c(C(F)(F)F)oc23)CC1	-3%	-49%	21µM*	u	0%	x
O=S(=O)(c1ccc(-c2cnc(C3CC3)o2)cc1)N1CCN(c2ccccc2F)CC1	u	0%	-13%	u	-6%	x
O=C(N/N=C/c1ccncc1)c1cccs1	13%	-1%	0%	-12%	x	0
COc1cc(-c2nnc(CSc3nnc(Nc4ccc(C(C)C)cc4)s3)o2)cc(OC)c1OC	u	-37%	5.8µM*	5.8µM*	5%	-11
O=C(Cc1cccs1)N(Cc1ccco1)C1(C(=O)NC2CCCCC2)CCCCC1	0%	1%	18µM*	15µM*	5%	u
O=C1C2CCCCN2C(=O)N1CCCCN1CCN(c2ccccc2Oc2ccccc2)CC1 (centres undefined)	-27%	-40%	u	u	6%	-9
COc1ccc(CCNC(=O)C2CCCN(S(=O)(=O)c3ccc4c(c3)oc(=O)n4C)C2)cc1OC (centres undefined)	-17%	-3%	u	-28%	-4%	x
CN=c1scc(C)n1/N=C/c1cc(Br)c(O)c(OC)c1	-17%	2%	16µM*	u	-4%	11
Clc1ccc(NCc2nc3ccccc3n2CCOc2ccccc2)cc1	u	-27%	21µM*	13µM*	9%	x
O=C(OCc1ccc(O)cc1)c1c(-c2ccsc2)oc2ccc(N3CCOCC3)cc12	u	-18%	13µM*	18µM*	x	-13
COc1ccccc1[C@@H]1C(c2ccc(F)cc2)=NN(c2ccc(Br)cc2)[C@H]1C(=O)N1CCOC1=O	x	x	x	x	-6%[96 µM]	x
Cc1[nH][nH]c(=O)c1C(c1ccc(O)c([N+](=O)[O-])c1)c1c(C)[nH][nH]c1=O	1%	6%	u	-27%	3%	-20
COc1ccc(NC(=O)C2CCN(c3cc(-c4ccccc4)nc4ncnn34)CC2)cc1OC	-18%	0%	23µM*	18µM*	4%	-58*

Screening data from PubChem BioAssay.
